# In PubChem BioAssay (Tox21):
# Active and inactive are the calls of the source. Calls come from the whole dose curve; as a rule, active = well fitted curve in the direction sought with a large enough effect in the repeat runs; inconclusive = weak or mixed curves; inactive = flat fitted curve, though single readings scatter.
# Test: qHTS assay to test for compound auto fluorescence at 460 nm (blue) in HEK293 cell free culture (AID 720681)
# Settings: cell-free medium, autofluorescence 405/460 nm (blue); series mostly up to 91.3 µM
# Source text: U.S. Tox21 Program National Center for Advancing Translational Sciences [NCATS] NIH Chemical Genomics Center [NCGC] U.S. Environmental Protection Agency [EPA] National Institutes of Environmental Health Sciences [NIEHS] National Toxicology Program [NTP] U.S. Food and Drug Administration [FDA] Tox21 Assay Overview: Compound auto fluorescence often interferes with screening of the compound library against various biological targets and signaling pathways. Some of these compounds may have fluorophoric properties. Such properties may interfere with the assay outputs resulting in false positives and/or negatives. To decrease such complications and ensure the compound activities are relevant in terms of biological response, the Tox21 10K compound library was screened for auto fluorescence. From the fluorophores used as reporter signals in our screening assays, the auto fluorescence equivalencies of compounds against three fluorophores have been evaluated: Triamterene, Fluorescein and Rose Bengal sodium for blue, green and red fluorescence, respectively. The fluorescence intensities were measured using Excitation/Emission wavelengths at 405/460nm, 485/535nm and 540/590nm for blue, green and red labels, respectively. This assay includes the blue fluorescence data.
# Tox21 Assay Protocol Summary: 5 uL of culture medium (DMEM containing 10% FBS) per well was dispensed into black wall/clear bottom 1536-well plates using a Multidrop Combi Dispenser (ThermoFisher Scientific, Waltham, MA). After 23 nL compound or DMSO vehicle was transferred into assay plate by a pintool work station (Kalypsys, San Diego, CA), fluorescence intensities in the assay plates were measured by an Envision (PerkinElmer, Shelton, CT) plate reader using three labels for measuring blue, green and red fluorescence at […] 460, 535 and 590nm respectively.
# % is set by controls: 0 for no effect and ±100 for the full control effect.
SMILES,outcome,"fluorescence, % of fluorescent control"
CC1=NN(c2cccc(S(=O)(=O)O)c2)C(=O)C1,inactive,
C=COCC1CCC(COC=C)CC1 (stereo not given),inactive,
Cc1ncc(COP(=O)(O)O)c(C=O)c1O,inactive,
CC(=O)c1ccccc1[N+](=O)[O-],inactive,
CO[C@@]1(NC(=O)C(C(=O)O)c2ccc(O)cc2)C(=O)N2C(C(=O)O)=C(CSc3nnnn3C)CO[C@@H]21 (stereo not given in full),,0.413% [at 18.6 µM] (inactive)
C[C@H]1[C@H](NC(=O)/C(=N/OC(C)(C)C(=O)O)c2csc(N)n2)C(=O)N1S(=O)(=O)O (stereo in doubt),,0.0562% [at 18.6 µM] (inactive)
C=CN1CCCCCC1=O,inactive,
CC(CC=O)CC(C)(C)C (stereo not given),inactive,
C[N+]1(C)[C@@H]2CC(OC(=O)[C@H](CO)c3ccccc3)C[C@H]1[C@@H]1O[C@@H]12 (stereo not given in full),inactive,
CC1OC1C1CCC2(C)OC2C1 (stereo not given),inactive,
CCOC(=O)COc1cc(-n2ncc(C(F)(F)F)c(C)c2=O)c(F)cc1Cl,inactive,
CCCc1nn(C)c2c(=O)[nH]c(-c3cc(S(=O)(=O)N4CCN(C)CC4)ccc3OCC)nc12,inactive,
CC12CCC(C(=O)C1=O)C2(C)C (stereo not given),inactive,
CC(COc1ccccc1)NN (stereo not given),inactive,
CC1(C)[C@@H]2CC[C@@]1(C)[C@H](O)C2,inactive,
c1ccc2sc(SN3CCOCC3)nc2c1,inactive,
Cc1ncc([C@@H](CCCCCCc2ccc3c(n2)NCCC3)CC(=O)O)cn1,inactive,
CCCCCCC1CCC(=O)O1 (stereo not given),inactive,
CC(C)COC(=O)c1ccc(N)cc1,inactive,
O=C(c1ccccc1O)c1ccccc1O,inactive,

SMILES,outcome,"fluorescence, % of fluorescent control"
COc1cc(C(=O)OC(COCCC(C)C)CN2CCOCC2)cc(OC)c1OC (stereo not given),inactive,
CN1CCN(c2cc3c(nn2)Oc2ccccc2N3C)CC1,inactive,
O=C1CCCCCCCCCCCCCCO1,inactive,
CC(=O)c1cnccn1,inactive,
[Ca+2],inactive,
COCCOC[C@H](CC1(C(=O)NC2CCC(C(=O)O)CC2)CCCC1)C(=O)Oc1ccc2c(c1)CCC2 (stereo not given in full),inactive,
NC(=O)N[C@@H](CCC(=O)O)C(=O)O,inactive,
C=CCOCC(O)CO (stereo not given),inactive,
CC(=O)OCC(=O)[C@@]1(O)[C@H](C)C[C@H]2[C@@H]3CCC4=CC(=O)C=C[C@]4(C)[C@@]3(F)[C@@H](O)C[C@@]21C,inactive,
OCCCCCO,inactive,
CC1=CC(=O)[C@H]2C[C@@H]1C2(C)C,inactive,
O=C(O)c1cn(C2CC2)c2cc(N3CCNCC3)c(F)cc2c1=O,,-0.0136% [at 18.6 µM] (inactive)
O=C(O)CNC(=O)c1ccc(CO)o1,inactive,
CNCCO,inactive,
CN1C(C)(C)CC(O)CC1(C)C,inactive,
CCN1C=CN(C)C1C (stereo not given),inactive,
COc1cc2c(cc1OC)-c1cc3ccc(OC)c(OC)c3c[n+]1CC2,inactive,
CCCCOCCOC(=O)CCCCCCCCC(=O)OCCOCCCC,inactive,
NC(CCC(=O)O)C(=O)O (stereo not given),inactive,
CNC(=O)Nc1ccc(Cl)c(Cl)c1,inactive,
